Experimental data: the supplement of paper PMC8728848
Shown is part of a subset that was picked to be rich in the strongest signals.

Columns and labels:
Experiment in all cases: glycan array binding signal (z-score within array); higher = stronger binding
Details in all cases: glycan notation: IUPAC condensed, linker removed
GlcNAc(b1-3)Gal(b1-4)Glc = biological target: GlcNAc(b1-3)Gal(b1-4)Glc
How it was run: (§1)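 The binding signal is a Z-score computed within each array. Data were drawn from 3228 arrays in the Consortium for Functional Glycomics database, restricted to those with a known protein sequence. Scores were averaged over arrays of the same protein sequence at different concentrations or buffers, and over linkers, and negative values can be taken as non-binding.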

[1] = biological target: GlcNAc(b1-3)Gal(b1-4)GlcNAc(b1-2)[GlcNAc(b1-3)Gal(b1-4)GlcNAc(b1-6)]Man(a1-6)[GlcNAc(b1-3)Gal(b1-4)GlcNAc(b1-2)Man(a1-3)]Man(b1-4)GlcNAc(b1-4)GlcNAc
How it was run: as §1

[2] = biological target: GlcNAc(b1-3)Gal(b1-4)GlcNAc(b1-3)Gal(b1-4)GlcNAc
How it was run: as §1

[3] = biological target: GlcNAc(b1-4)GlcNAc(b1-4)GlcNAc(b1-4)GlcNAc(b1-4)GlcNAc(b1-4)GlcNAc
How it was run: as §1

[4] = biological target: GlcNAc6S(b1-3)Gal(b1-4)GlcNAc
How it was run: as §1

[5] = biological target: Neu5Ac(a2-3)Gal(b1-3)GalNAc
How it was run: as §1

[6] = biological target: Neu5Ac(a2-3)Gal(b1-3)GlcNAc(b1-2)Man(a1-3)[GlcNAc(b1-4)][Neu5Ac(a2-3)Gal(b1-3)GlcNAc(b1-2)Man(a1-6)]Man(b1-4)GlcNAc(b1-4)GlcNAc
How it was run: as §1

[7] = biological target: Neu5Ac(a2-3)Gal(b1-4)GlcNAc(b1-2)[Neu5Ac(a2-3)Gal(b1-4)GlcNAc(b1-4)]Man(a1-3)[GlcNAc(b1-4)][Neu5Ac(a2-3)Gal(b1-4)GlcNAc(b1-2)[Neu5Ac(a2-3)Gal(b1-4)GlcNAc(b1-6)]Man(a1-6)]Man(b1-4)GlcNAc(b1-4)GlcNAc
How it was run: as §1

[8] = biological target: Neu5Ac(a2-3)Gal(b1-4)GlcNAc(b1-3)Gal(b1-4)GlcNAc(b1-2)Man(a1-3)[Neu5Ac(a2-3)Gal(b1-4)GlcNAc(b1-3)Gal(b1-4)GlcNAc(b1-2)Man(a1-6)]Man(b1-4)GlcNAc(b1-4)GlcNAc
How it was run: as §1

[9] = biological target: Neu5Ac(a2-3)Gal(b1-4)GlcNAc(b1-3)Gal(b1-4)[Fuc(a1-3)]GlcNAc
How it was run: as §1

[10] = biological target: Neu5Ac(a2-3)Gal(b1-4)[Fuc(a1-3)]GlcNAc(b1-2)Man
How it was run: as §1

[11] = biological target: Neu5Ac(a2-3)Gal(b1-4)[Fuc(a1-3)]GlcNAc(b1-3)GalNAc
How it was run: as §1

[12] = biological target: Neu5Ac(a2-3)Gal6S(b1-4)[Fuc(a1-3)]GlcNAc
How it was run: as §1

[13] = biological target: Neu5Ac(a2-3)[GalNAc(b1-4)]Gal(b1-4)GlcNAc(b1-3)GalNAc
How it was run: as §1

[14] = biological target: Neu5Ac(a2-6)Gal(b1-4)GlcNAc(b1-2)Man
How it was run: as §1

[15] = biological target: Neu5Ac(a2-6)Gal(b1-4)GlcNAc(b1-2)Man(a1-6)[GlcNAc(b1-2)Man(a1-3)]Man(b1-4)GlcNAc(b1-4)GlcNAc
How it was run: as §1

[16] = biological target: Neu5Ac(a2-6)Gal(b1-4)GlcNAc(b1-2)[Neu5Ac(a2-6)Gal(b1-4)GlcNAc(b1-4)]Man(a1-3)[GlcNAc(b1-4)][Neu5Ac(a2-6)Gal(b1-4)GlcNAc(b1-2)[Neu5Ac(a2-6)Gal(b1-4)GlcNAc(b1-6)]Man(a1-6)]Man(b1-4)GlcNAc(b1-4)GlcNAc
How it was run: as §1

[17] = biological target: Neu5Ac(a2-6)Gal(b1-4)GlcNAc(b1-2)[Neu5Ac(a2-6)Gal(b1-4)GlcNAc(b1-6)]Man(a1-6)[Neu5Ac(a2-6)Gal(b1-4)GlcNAc(b1-2)Man(a1-3)][GlcNAc(b1-4)]Man(b1-4)GlcNAc(b1-4)GlcNAc
How it was run: as §1

[18] = biological target: Neu5Ac(a2-6)Gal(b1-4)GlcNAc(b1-3)Gal(b1-4)GlcNAc(b1-3)Gal(b1-4)GlcNAc(b1-2)Man(a1-3)[Neu5Ac(a2-6)Gal(b1-4)GlcNAc(b1-3)Gal(b1-4)GlcNAc(b1-3)Gal(b1-4)GlcNAc(b1-2)Man(a1-6)]GalNAc
How it was run: as §1

[19] = biological target: Neu5Ac(a2-8)Neu5Ac(a2-3)[GalNAc(b1-4)]Gal(b1-4)Glc
How it was run: as §1

[20] = biological target: Neu5Ac(a2-8)Neu5Ac(a2-8)Neu5Ac(a2-3)Gal(b1-4)Glc
How it was run: as §1

[21] = biological target: Neu5Ac(a2-8)Neu5Ac(a2-8)Neu5Ac(a2-8)Neu5Ac(a2-3)[GalNAc(b1-4)]Gal(b1-4)Glc
How it was run: as §1

[22] = biological target: Neu5Ac(a2-8)Neu5Gc(a2-3)Gal(b1-4)GlcNAc
How it was run: as §1

Neu5Ac(b2-6)GalNAc = biological target: Neu5Ac(b2-6)GalNAc
How it was run: as §1

Neu5Gc(a2-6)GalNAc = biological target: Neu5Gc(a2-6)GalNAc
How it was run: as §1

B1: PX9896A-bth-573-26-573 (Bacteroides thetaiotaomicron) (protein)
chain: ETNNLKTKEDMYKYFGTSKSMLTHVYSYMPQGYQLFATSGGIFTEDRYSMRDCASDDGEFGAYADNIQNTNNGNWSPIKTYDDSWTLYRGIRAANSFIAEIAQVDFTRYEHDGQYTNWMKQLKYFPYEARVLRAHYFFELARRYGDIAMPLEVLTEEEANTIGKTPFSEVISFIVSECDDAANNLPDSYVNEPGAEIGRVTKGFAMAVKSKALLYAASKLHNPSMDTELWKKSAKAAIDIINTGLYSLDPQESANNLDSKEVVLMRINGDDSDFEMFNLPLRMTAGTRTSSLIPYSNYPSQNLVDAFETVNGYKVTLENTGWVCEDPAFDPQSPYENRDKRFYRAILANGMSFKDYTIETFKGGADDGIVSQGGSPTGYFLRKYIQEATSFEPGKEAVSKHHWVIYRYAETLLTYAESMVNAFNDVNYTDETYKYSALWAINEVRKNADMPLIPSMGKDEFMERLYNEWRVEFAFEDHRFWDVRRWKIADTTQRELYGVKIEKQADGTFNFYKNLYETRNWRDCMYLYPIPQSELYKNTNLNPQNTGW
Question: Which results are given for B1?
Answer: glycan array binding signal (z-score) (GlcNAc(b1-3)Gal(b1-4)Glc): 0.621; glycan array binding signal (z-score) [1]: 0.497; glycan array binding signal (z-score) [2]: -0.759; glycan array binding signal (z-score) [3]: -0.604; glycan array binding signal (z-score) [4]: 0.875; glycan array binding signal (z-score) [5]: -0.359; glycan array binding signal (z-score) [6]: -0.678; glycan array binding signal (z-score) [7]: -0.635; glycan array binding signal (z-score) [8]: -0.638; glycan array binding signal (z-score) [9]: -0.535; glycan array binding signal (z-score) [10]: -0.204; glycan array binding signal (z-score) [11]: 4.79; glycan array binding signal (z-score) [12]: -0.756; glycan array binding signal (z-score) [13]: -0.496; glycan array binding signal (z-score) [14]: -0.386; glycan array binding signal (z-score) [15]: -0.598; glycan array binding signal (z-score) [16]: -0.093; glycan array binding signal (z-score) [17]: -0.82; glycan array binding signal (z-score) [18]: 1.34; glycan array binding signal (z-score) [19]: -0.414; glycan array binding signal (z-score) [20]: -0.639; glycan array binding signal (z-score) [21]: 0.475; glycan array binding signal (z-score) [22]: 13.3; glycan array binding signal (z-score) (Neu5Ac(b2-6)GalNAc): -0.726; glycan array binding signal (z-score) (Neu5Gc(a2-6)GalNAc): -0.244
